# Source: PubChem (Johns Hopkins Ion Channel Center)
# Compounds with a hit are over-represented: about 1.6% of the library has one in this group of screens.
# KCNQ2 pot: enhances the rat KCNQ2 potassium channel; hit rate 0.54% among 310,000; B-score at 10 µM; CHO-K1 KCNQ2, FluxOR thallium flux fluorescence; active compounds read high; O88943;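 active means fluorescence ratio B-score at least 3 SD of library B-scores, with initial fluorescence B-score within 3 of them, cut at about 5.3 in these data; same plate scores as AID 2156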;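 further: B-score of peak minus minimum over baseline fluorescence ratio after K+ and Tl+ stimulus; positive B-score means potentiation of KCNQ2 with more thallium influx and brighter signal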
# KCNQ2 block: inhibitors of rat KCNQ2 potassium channel; O88943; CHO-K1 KCNQ2, FluxOR thallium flux, 20 min; active compounds read low; B-score at 10 µM; hit rate 1.1% among 310,000; AID 2156;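 active means fluorescence ratio B-score at most minus 3 library SDs, with starting brightness B-score within 2 library SDs, cut at about -5.5 in these data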
# * marks the source's active call; other numbers are inactive results; i = inactive; · = not tested or not shown.
SMILES,KCNQ2 pot,KCNQ2 block
Cc1cc(NC(=O)CN(C)CCOc2ccccc2)ccc1Br,·,i
Cc1nnc(SCC(=O)Nc2ccc(O)cc2)c2ccccc12,-5.6,-5.6*
Cn1nc(-c2ccccc2)c(C#N)c1Sc1cccc(Cl)c1,-8.1,-8.1*
CCN1CCN(CCNC(=O)c2ccc(CS(=O)c3ccc(Br)cc3)o2)CC1 (stereo unspecified),5.6*,i
CN1CCN(CCCNC(=O)c2ccc(CSCc3cccc(Cl)c3)o2)CC1,1.2,i
CSCCC(NS(=O)(=O)c1ccccc1F)C(=O)OCc1ccccc1Cl (stereo unspecified),-6.2,-6.2*
CCS(=O)(=O)c1ccc2oc(SCC(=O)Nc3ccc(OC)cc3OC)nc2c1,0.67,i
O=C(COC(=O)C1CCCCC1)Nc1cc([N+](=O)[O-])ccc1F,·,i
NCC(=O)Nc1ccc(Cl)cc1C(=O)c1ccc[nH]1,·,i
O=C(CCCn1c(=S)[nH]c2cc3c(cc2c1=O)OCO3)NCCc1ccccc1Cl,0.32,i
Cc1ccc(-c2[nH]ncc2CN2CCN(C(=O)c3cccs3)CC2)cc1C,·,i
CCC1(C)Cc2ccccc2-c2[nH][nH]c(=O)c21 (stereo unspecified),0.41,i
COc1cc2[nH]c(=O)n(CCCCCC(=O)N3CCN(c4ccccc4)CC3)c(=O)c2cc1OC,-8.3,-8.3*
COc1ccc(/C=N/NC(=O)C(=O)N2CCCCCC2)cc1O,·,i
CC(=O)NCc1ccc(S(=O)(=O)NC(C(=O)O)C(C)C)cc1 (stereo unspecified),0.89,i
CCCc1nc2sc3c(c2c(=O)n1N)CCC3,·,i
CCOC(=O)c1sc2nccc(N(C)C)c2c1N=CNOCc1c(F)cccc1Cl,-6.2,-6.2*
Cc1ccc(N(CC2CO2)S(=O)(=O)c2ccc(C)cc2)cc1 (stereo unspecified),·,i
Oc1c(Br)cc(Br)cc1C=Nc1ccc2c(c1)OCO2,9.8*,i
O=[N+]([O-])c1ccc(Nc2nc(N/N=C\c3ccc4c(c3)OCO4)nc(N3CCCCC3)n2)cc1,-5.8,-5.8*
CC(C)C(c1nnnn1C1CCCC1)N(C)C1CCCCC1 (stereo unspecified),1,i
c1ccc(CNc2ncnc3nc[nH]c23)cc1,1.4,i
COc1ccc(C(OCC(O)CN(C)C2CCCCC2)c2ccc(OC)cc2)cc1 (stereo unspecified),·,i
CC(C)(C)C(=O)CN1C2=NCCCN2c2ccccc21,0.03,i
CC(C)Oc1ccc(CNC(=O)CCCN2C(=O)C(c3ccccc3)Oc3cccnc32)cc1 (stereo unspecified),1.5,i
SMILES,KCNQ2 pot,KCNQ2 block
Cc1cc(NC(=O)COC(=O)C2CC(=O)N(c3ccc(Cl)cc3)C2)no1 (stereo unspecified),·,i
Cc1ccccc1NC(=O)c1cc(C(=O)c2cc(Cl)ccc2O)cn(-c2ccccc2C)c1=O,-5.6,-5.6*
CN(Cc1cn(-c2ccccc2)nc1-c1ccc(Cl)cc1)C(=O)CCC(=O)O,0.61,i
C=CCOc1c(Br)cc(CNc2ccc3[nH]c(=O)[nH]c3c2)cc1OCC,0.68,i
CCCCSCCCNC(=O)Nc1ccc(C)c(C)c1,8.7*,i
CC1(C)C2CCC1(CS(=O)(=O)NCc1ccc(Cl)cc1Cl)C(=O)C2 (stereo unspecified),-5.9,-5.9*
Cc1c(C(=O)N(C)Cc2cccc(F)c2)oc2c(Cl)cccc12,-7.7,-7.7*
CC(C)(C)NC(=O)COC(=O)C1c2ccccc2Oc2ccccc21,-5.7,-5.7*
O=C(NCC1CCCO1)c1cc2c([nH]c3ccccc32)c(-c2cccc(Br)c2)n1 (stereo unspecified),-6.4,-6.4*
CCOC(=O)c1c(NC(=S)Nc2ccc(OC)cc2)sc2c1CCC2,·,i
Fc1cccc(-c2cc3nc4c(c(NCc5ccco5)n3n2)CCCC4)c1,·,i
C=CCOc1c(CNc2ccc(S(N)(=O)=O)cc2)cccc1OC,1.4,i
Oc1ccc(CN2CCCCC2)c2cccnc12,0.21,i
CCn1c(-c2cc(-c3ccccc3OC)nc3ccccc23)n[nH]c1=S,-7.2,-7.2*
OC(CCN1CCOCC1)(c1ccc(Cl)cc1)C1CCCCC1 (stereo unspecified),-5.8,-5.8*
CCC(CC)C(=O)Nc1nnc(S(=O)(=O)Nc2ccccc2C)s1,0.19,i
CN1CCN(/N=C/c2c3ccccc3c(Cl)c3ccccc23)CC1,-7.1,-7.1*
Fc1cccc(-c2cc3nc(-c4ccccc4)cc(N4CCC5(CC4)OCCO5)n3n2)c1,·,i
O=C(Nc1cccc2c1CCCC2)c1ccccc1Cl,0.46,i
Cc1ccc(C2c3[nH]c4ccccc4c3C[C@H]3C(=O)N(c4ccccc4C(=O)NCCCN4CCOCC4)C(=O)N23)cc1 (stereo partly specified),·,i
O=C(Nc1nc2ccc(Cl)cc2s1)C1CC1,0.82,i
COc1cccc(C2C=C(c3ccc(Br)s3)Nc3ncnn32)c1OC (stereo unspecified),-6.6,-6.6*
CCOC(=O)c1cc2c(=O)n3ccccc3nc2n(CCOC)c1=NC(=O)C(C)(C)C,9.7*,i
CC(=O)/C(=N\Nc1ccccc1)Sc1cccc2cccnc12,·,i
CC(C)(C)c1cc(CCC(=O)NCC2CCCO2)cc(C(C)(C)C)c1O (stereo unspecified),0.27,i
SMILES,KCNQ2 pot,KCNQ2 block
Cc1c(Cl)cccc1NCC(=O)Nc1ccc(Cl)cc1F,-6.8,-6.8*
Cc1ccc(N(CC(=O)NC(C)C)C(=O)CCC(=O)Nc2nccs2)cc1C,0.01,i
Cc1ccc(C2OC3=C(C(=O)CC(C)(C)C3)C(N)=C2C#N)o1 (stereo unspecified),5.3*,i
CCOc1cc(CNC2CCCC2)ccc1OCc1ccccc1Cl,·,i
Cc1cc(COc2ccccc2)oc1C(=O)O,·,i
O=C(CCSc1nc(-c2ccco2)cc(C(F)(F)F)n1)N1CCN(c2ccccn2)CC1,·,i
O=C1Cc2ccccc2C(c2ccc(Br)cc2)N1 (stereo unspecified),-6.3,-6.3*
Cc1ccc(OCCNC(=O)C(=O)NCc2ccco2)cc1,·,i
COc1ccc(N2CCN(C(=O)CSc3ncnc4scc(-c5ccc(C)cc5)c34)CC2)cc1,-5.6,-5.6*
CCC(CO)n1cnnc1-c1ccncc1 (stereo unspecified),·,i
Cc1ccc(C)c(N2CCN(C(=O)CCCOc3cc(=O)n(C)c4ccccc34)CC2)c1,-6.4,-6.4*
CCOc1ccc(N(CC(=O)NC2CCCC2)C(=O)CSc2nnc(COc3ccccc3)o2)cc1,1,i
O=C(C1=C[C@@H](c2ccc(Br)cc2)C[C@@H](OCc2ccc(CO)cc2)O1)N1CCN(Cc2ccc3c(c2)OCO3)CC1,-6.3,-6.3*
COC(=O)C1=C(C)N(CCc2ccccc2)C(=O)/C1=C\c1ccco1,-5.9,-5.9*
c1cc2c3c(cccc3c1)C(N1CCOCC1)=N2,·,i
O=C(CSc1ncccc1C(=O)O)Nc1ccc2c(c1)OCCO2,·,i
CC(C)CNC(=O)c1cccc(NC(=O)CCc2ccccc2)c1,·,i
CCCCn1c(N)c(N(CC(C)C)C(=O)Cc2ccc3c(c2)OCCO3)c(=O)[nH]c1=O,0.71,i
Cc1cc(O)c(C(C[N+](=O)[O-])c2ccc(Cl)cc2)c(=O)o1 (stereo unspecified),·,i
COCC(C)NC(=O)c1ccc2c(c1)S(=O)(=O)c1ccccc1C2=O (stereo unspecified),0.74,i
